# Screening results as filed in PubChem.
# Rows were chosen to be rich in hits. Some 3% of all compounds tested hit in one or more screens of this group.
# PLK1 PBD block = qHTS for Inhibitors of PLK1-PDB (polo-like kinase 1 - polo-box domain): Primary Screen; Plk1 PBD binding of FITC phosphopeptide, fluorescence polarization; Potency, µM, without a hit: max response, negative = inhibition, actives largely listed as inhibitors; hit rate 2.8% among 360,000; note: series mostly up to about 57 µM; nearly all actives have a fitted effect of over 65% in size
# VDR inhibitor = Inhibitors of the vitamin D receptor (VDR): qHTS. hit rate 0.93% among 400,000. VDR-SRC2-3 peptide fluorescence polarization, 2 h. Potency, µM, for the others: max response, negative = inhibition, most hits filed as inhibitors
#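 Inhibition of the VDR/SRC2-3 peptide interaction is quantified by fluorescence polarization. Compounds (23 nl, pintool) incubate with the reagents for 2 hours at ambient room temperature.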
# ALOX12 inh = Primary qHTS assay for inhibitors of human arachidonate 12S-lipoxygenase (ALOX12): Round 2. hit rate 1.1% among 580,000. purified 12hLO, xylenol orange hydroperoxide absorbance. Potency, µM (titrated, usually from 108 µM), without a hit: top-dose activity change, negative = inhibition, actives largely listed as inhibitors. AID 1671190, 2021. Polyunsaturated fatty acid lipoxygenase ALOX12 (Homo sapiens), P18054
#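 Hydroperoxide product was detected by ferrous iron/xylenol orange as the 573 to 405 nm absorbance ratio. Arachidonic acid at 40 uM (final) was turned over for 30 min at room temperature by 150 nM human 12hLO, pH 7.0 Hepes buffer, after 15 min compound preincubation.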
# KAT2A inh = qHTS Assay for Inhibitors of GCN5L2 | Histone acetyltransferase KAT2A (Homo sapiens), Q92830 | GCN5L2 HAT assay, ThioGlo1 CoA-SH fluorescence | Potency, µM (series often up to 58.9 µM), for the others: at the top dose activity change, negative = inhibition, actives largely listed as inhibitors | hit rate 0.21% among 390,000 | AID 504327, 2011
# Target sequence (Q92830 whole entry, looked up): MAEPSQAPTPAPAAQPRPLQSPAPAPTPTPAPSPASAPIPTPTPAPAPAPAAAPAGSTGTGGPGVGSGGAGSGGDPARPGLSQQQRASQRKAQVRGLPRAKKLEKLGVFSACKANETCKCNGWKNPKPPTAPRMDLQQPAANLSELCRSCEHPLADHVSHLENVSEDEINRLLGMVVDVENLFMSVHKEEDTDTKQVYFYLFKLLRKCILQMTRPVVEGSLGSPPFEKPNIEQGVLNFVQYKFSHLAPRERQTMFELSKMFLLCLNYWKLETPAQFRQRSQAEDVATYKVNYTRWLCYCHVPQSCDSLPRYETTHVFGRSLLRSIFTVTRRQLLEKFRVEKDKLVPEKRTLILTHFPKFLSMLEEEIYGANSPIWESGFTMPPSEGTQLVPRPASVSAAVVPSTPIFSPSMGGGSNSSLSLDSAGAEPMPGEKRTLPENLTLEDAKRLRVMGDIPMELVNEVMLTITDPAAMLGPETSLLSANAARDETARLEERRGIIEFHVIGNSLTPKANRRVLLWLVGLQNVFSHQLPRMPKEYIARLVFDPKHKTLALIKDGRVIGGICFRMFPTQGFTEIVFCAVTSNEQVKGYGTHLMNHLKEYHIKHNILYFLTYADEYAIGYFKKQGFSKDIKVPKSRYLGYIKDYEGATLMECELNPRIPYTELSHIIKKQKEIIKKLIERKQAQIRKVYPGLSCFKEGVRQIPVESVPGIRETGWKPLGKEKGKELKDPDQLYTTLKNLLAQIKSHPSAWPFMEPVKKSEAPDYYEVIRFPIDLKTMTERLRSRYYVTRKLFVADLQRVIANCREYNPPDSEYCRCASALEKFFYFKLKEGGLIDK
#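 Titration-based screen in which CoA formation is detected via maleimide probe ThioGlo1 (50uM) turning fluorescent on thiol reaction; substrates H3(1-25) 75uM and acetyl-CoA 70uM, GCN5L2 20nM, 20 min incubation at room temperature.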
# * = called active by the depositor; ? = inconclusive; · = no result given; ! = not active in a repeat; [ ] = dose if it differs, or a comment. Calls come from the whole dose curve; as a rule, active = well fitted curve in the direction sought with a large enough effect; inconclusive = small, poorly fitted or top-dose-only effect, or another doubt; inactive = no such curve, though single readings can be large; an effect the other way counts as inactive or inconclusive. % is set by controls: 0 for no effect and ±100 for the full control effect; potency is the fitted concentration of half-maximal effect.
SMILES,PLK1 PBD block,VDR inhibitor,ALOX12 inh,KAT2A inh
Cc1[nH]c(=S)c(C#N)c(C)c1C(=O)Nc1ccccc1,?,-11%,25µM*,3%
CCCCSc1oc(-c2ccco2)nc1S(=O)(=O)c1ccccc1,-10%,-5%,?,-5%
O=C(c1cccc(F)c1)N1CCC[C@@]2(CCN(c3ccccc3)C2)C1,·,45µM*,-8%[57.4 µM],-19%
COC(=O)CNC(=O)c1ccc(CNC(=O)OC(C)(C)C)cc1,·,·,20%,·
CCCOc1nc2ccccc2nc1N1CCC(C(=O)Nc2cc(F)cc(F)c2)CC1,·,·,-27%,·
O=C(c1cc(C2CC2)[nH]n1)N1CCC2(CC1)NC(=O)N(c1cccc(F)c1)N2,·,·,11µM*,·
O=C(CN1C(=O)C(=O)N(Cc2ccco2)C1=O)c1c[nH]c2ccccc12,27µM*,-20%,-24%,-4%
CC(Cl)C(=O)NC(=O)NCc1ccccc1 (stereo not given),·,·,0%,·
CCCC(=O)N1CCn2c(nnc2[C@@H]2C[C@@H](O)CN2Cc2ccccc2)C1,·,·,21%,·
O=c1c2c([N+](=O)[O-])cc([N+](=O)[O-])cc2nc2ccccn12,-4%,-16%,?,-10%
CC1CN(Cc2c(O)ccc3c(=O)c(-c4ccccc4)coc23)CC(C)O1 (stereo not given),-11%,-6%,0%,-1%
CC[C@@H](C)[C@H](NS(=O)(=O)c1cccc2ccccc12)C(=O)N[C@H](C=O)Cc1c[nH]c2ccccc12,·,32µM*,?,-7%
O=C(O)c1ccccc1-c1ccccc1C(=O)Nc1cccc(-c2nc3ccccc3o2)c1,67µM*,-16%,11µM*,-2%
O=C(NC(=S)Nc1ccccc1N1CCOCC1)c1cccc([N+](=O)[O-])c1,-10%,-15%,408%,-9%
CCN(CC)CCCNc1nc2ccccc2c2[nH]c3ccc(OC)cc3c12,3%,8%,45µM*,·
C#CCOCCOCCOCCNc1nc(N2CCOCC2)nc(N2CCN(C(=O)[C@H](CCCCN)n3cc(CCCC)nn3)CC2)n1,-11%,-16%,35µM*,·
COc1cccc(CCC(=O)N2CCCN(c3cc(-c4ccc(Cl)cc4)[nH]n3)CC2)c1,·,·,-4%,·
Cc1cccc(C=Nc2ccc3c4c(cccc24)CC3)c1O,-4%,2%,19%,20µM*
CCC1CCCCN1C(=O)CCCOc1ccccc1 (stereo not given),3.4µM*,?,-6%,-14%
Oc1ccc(/C=N/Nc2ccnc3cc(Cl)ccc23)c(O)c1O,2.1µM*,-10%,?,-23%
CC1CN(Cc2ccc(C#N)cc2Cl)CC(C)O1 (stereo not given),-9%,4%,?,-4%
COc1cccc(-c2ccnc(-c3nnc(C)n3Cc3ccccc3)c2)c1,·,·,2%[176 µM],·
CN(c1cccc(NC(=O)Nc2cccc(Cl)c2)c1)S(C)(=O)=O,-9%,7%,?,9%
Cc1cccc(C)c1NC(=O)CNC(=O)c1cc2cc(Cl)ccc2nc1C,·,·,-5%,·
Cc1ccc(-c2cc(C(=O)Nc3cc(F)ccc3F)c3ccccc3n2)o1,·,·,7.9µM*,·
SMILES,PLK1 PBD block,VDR inhibitor,ALOX12 inh,KAT2A inh
CCN(CC)C(=O)CN1C(=O)/C(=C/c2ccccc2)SC1=S,27µM*,?,0%,4%
CN(C(=O)CN1CCC(c2cc3ccccc3[nH]2)CC1)C1CC1,·,·,9%,·
COc1cccc(OCc2nnc(SCc3cc(=O)[nH]c4ccccc34)o2)c1,24µM*,-14%,-38%,-5%
O=C1C(Cc2ccccc2)Nc2ncnc(N3CCOCC3)c2N1Cc1ccc(Cl)cc1 (stereo not given),27µM*!,-11%,?,?
CC(NC(=O)c1cnccn1)c1ccc(S(N)(=O)=O)cc1 (stereo not given),27µM*,-22%,-10%,-2%
CC(=O)Nc1ccc(S(=O)(=O)NN=Cc2ccc(Cl)c(Cl)c2)cc1,-24%,-7%,?,·
CCNC(=S)N/N=C/c1cn(Cc2ccc(F)cc2)c2ccccc12,0%,0%,40µM*,-12%
O=C(N1CCOc2ccc(CN3CCc4ccccc4C3)cc2C1)C1(c2ccccc2)CC1,·,·,26%,·
COCCOC1CCOC2(CCN(C(=O)Nc3ccc(OC)cc3)CC2)C1 (stereo not given),·,·,27%,·
Cc1ccnc(SCc2cc(=O)c(OC(=O)c3cc([N+](=O)[O-])ccc3Cl)co2)n1,24µM*,-12%,?,-4%
Cc1cc(C)c(CNC(=O)c2cc(-c3cnn(C)c3C)cc3c2OCCN3C)c(=O)[nH]1,·,·,8%[176 µM],·
O=C(Cc1ccc(Cl)cc1Cl)N1CCN(c2ccccc2O)CC1,·,·,40µM*,·
O=C(NCc1ccc(OC(F)F)cc1)c1ccc(-n2cnnn2)cc1,·,·,12%,·
COc1ccc(S(=O)(=O)N2CCC[C@H]2C(=O)NC2=NCCS2)cc1,-9%,-5%,1%,-11%
CCCOc1ccc(C(=O)CCN2CCN(C(=O)OCC)CC2)cc1,15µM*,45µM*,-21%,-7%
Cc1ccc(N2CCC(N[C@@H]3CC[C@@H](N)C3)CC2)cc1Cl,·,·,8%,·
Cn1nc(C(=O)Nc2ccnn2Cc2ccccc2Cl)c2ccccc2c1=O,·,·,22%,·
CCc1ccc(CNC(=O)COC(=O)c2ccc(Cl)cc2)cc1,·,·,1%,·
O=C(Cc1ccccc1)Nc1sc2c(c1C(=O)Nc1ccccc1)CCCCC2,·,?,?,-1%
CC1CN(Cc2c(O)ccc3c2oc(=O)c2ccccc23)CC(C)O1 (stereo not given),-10%,-13%,5.6µM*,-20%
COc1ccc(Cl)cc1NC(=S)NCCC(c1ccccc1)c1ccccc1,-1%,-24%,32µM*,-15%
O=c1c2c(-c3ccc([N+](=O)[O-])cc3)csc2nc2n1CCC2,27µM*,-14%,?,-10%
COC(=O)c1ccc(-n2cc(-c3ccc(OC)cc3)[nH]c2=S)cc1,6.7µM*,-17%,?,0%
